The source of these data is PubChem BioAssay (NCI).

About 83,000 compounds went through this panel and 20% of them were active in at least one assay; those are over-represented in the sample as a whole.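 Note: values are percent growth. 100 is the growth of untreated cells, values between 100 and 0 indicate rising inhibition; between -100 and 0 indicates cell death.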 A number with no mark means an inactive call. Active and inactive are the calls of the source. How the source made its calls: active means growth percent below 10; inactive means the rest.

Some test systems named below: NCI-H23 lung; NCI-H226 lung; NCI-H322M lung; HOP-62 NSCLC; NCI-H460 lung; HOP-92 NSCLC; NCI-H522 lung; A549/ATCC NSCLC; 786-0 renal; COLO 205 colon; K-562 leukemia; MALME-3M melanoma; MDA-MB-231 breast; RXF 393 renal; SF-268 CNS; SF-295 CNS; SF-539 CNS; UACC-257 melanoma; M14 melanoma; DU-145 prostate.
Common to all, as to test: NCI-60 one-dose screen, 48 h (100 = growth as untreated, 0 = no growth, -100 = all killed)
Common to all, as to conditions: 10 µM unless noted

On to `CCOc1ccc(Nc2nc3c(s2)C(=O)c2ccccc2C3=O)cc1`, for which the growth with NCI-H23 lung is 41.9%; in the experiment on NCI-H226 lung it was 87%; in the experiment on NCI-H322M lung it was 105%; in the experiment on HOP-62 NSCLC, 113%; with NCI-H460 lung, 94.4%; with HOP-92 NSCLC it was 85.1%. Also, the growth in the experiment with NCI-H522 lung was 51.5%; in the experiment on A549/ATCC NSCLC, 94%; with 786-0 renal, 108%; with COLO 205 colon it was 100%; with K-562 leukemia, 37.2%; with MALME-3M melanoma, 52.9%. The growth in the experiment on MDA-MB-231 breast was 33.9%; in the experiment with RXF 393 renal, 105%; in the experiment on SF-268 CNS, 73%; in the experiment on SF-295 CNS, 102%; in the experiment with SF-539 CNS, 108%; with UACC-257 melanoma, 94.7%. In the experiment on M14 melanoma, the growth is 85.9%.
Turning to `Oc1ccccc1N=Cc1ccccc1`, the growth was 64.2% in the experiment on NCI-H23 lung; 86.3% with NCI-H226 lung; 87.5% in the experiment on NCI-H322M lung; 99.1% in the experiment with HOP-62 NSCLC; 94.4% in the experiment with NCI-H460 lung; 102% with HOP-92 NSCLC. The growth in the experiment on NCI-H522 lung is 81.1%; in the experiment with A549/ATCC NSCLC, 98.2%; in the experiment with COLO 205 colon, 125%; in the experiment with DU-145 prostate it was 83.5%; in the experiment with K-562 leukemia, 48.6%; with MALME-3M melanoma, 95.6%. Also, the growth with RXF 393 renal is 117%; with SF-268 CNS, 89.9%; in the experiment with SF-295 CNS it was 111%; with SF-539 CNS it was 108%; in the experiment with UACC-257 melanoma, 94.3%; with M14 melanoma, 87.6%.
Take `Nc1ccc(Oc2ccccc2)c(Cl)c1`: the growth in the experiment with NCI-H23 lung is 108%; with NCI-H226 lung, 94.2%; in the experiment with NCI-H322M lung it was 86.3%; with HOP-62 NSCLC, 86.6%; in the experiment with NCI-H460 lung, 106%; in the experiment with HOP-92 NSCLC it was 82.6%. Moreover, the growth was 108% with NCI-H522 lung; 94.6% in the experiment with A549/ATCC NSCLC; 84.9% in the experiment on 786-0 renal; 96.2% with COLO 205 colon; 104% with DU-145 prostate; 115% in the experiment with K-562 leukemia. In addition, the growth with MDA-MB-231 breast was 111%; in the experiment with RXF 393 renal, 100%; with SF-268 CNS, 93%; in the experiment on SF-295 CNS, 92.1%; in the experiment with SF-539 CNS it was 91.7%; with UACC-257 melanoma, 94.7%. Further, the growth in the experiment on M14 melanoma was 94.6%.
As for `CC1(C)OCC(COC(c2ccccc2)(c2ccccc2)c2ccccc2)O1` (stereo not given), the growth with NCI-H23 lung was 104%; in the experiment with NCI-H226 lung, 92.1%; in the experiment on NCI-H322M lung it was 92.2%; with HOP-62 NSCLC it was 96.1%; in the experiment with NCI-H460 lung, 104%; with HOP-92 NSCLC it was 89.4%. In addition, the growth with NCI-H522 lung is 88.8%; with A549/ATCC NSCLC it was 86.3%; in the experiment with 786-0 renal it was 104%; in the experiment with COLO 205 colon it was 109%; in the experiment with DU-145 prostate, 100%; in the experiment with K-562 leukemia, 111%. In addition, the growth in the experiment with MDA-MB-231 breast is 91.7%; in the experiment with RXF 393 renal, 116%; with SF-268 CNS, 94.2%; in the experiment with SF-295 CNS it was 99.2%; in the experiment on SF-539 CNS, 104%; with UACC-257 melanoma, 91.7%. In the experiment on M14 melanoma, the growth was 95.1%.
Take `O=[N+]([O-])c1ccc(C2N(Cc3ccc(Cl)cc3)CCN2Cc2ccc(Cl)cc2)cc1`: the growth is 97.5% in the experiment on NCI-H23 lung; 95.1% with NCI-H226 lung; 75.5% with NCI-H322M lung; 94.5% with HOP-62 NSCLC; 101% in the experiment on NCI-H460 lung; -1.91% (active) in the experiment on HOP-92 NSCLC. The growth with NCI-H522 lung is 75.8%; in the experiment with A549/ATCC NSCLC, 96%; in the experiment with 786-0 renal it was 81.7%; in the experiment with DU-145 prostate it was 107%; in the experiment with K-562 leukemia it was 67%; with MALME-3M melanoma, 109%. The growth is 79.6% in the experiment with MDA-MB-231 breast; 74.4% in the experiment with RXF 393 renal; 90.1% in the experiment on SF-268 CNS; 92.1% in the experiment on SF-295 CNS; 86.3% with SF-539 CNS; 92% with UACC-257 melanoma. For the same compound, in the experiment with M14 melanoma, the growth was 86.2%.
Regarding `CCCN(CCC)C(=O)c1ccc(C)cc1`, the growth with NCI-H23 lung was 99.3%; with NCI-H226 lung, 81.2%; in the experiment on NCI-H322M lung, 111%; with HOP-62 NSCLC it was 80%; in the experiment on NCI-H460 lung it was 99.8%; in the experiment with HOP-92 NSCLC it was 66.3%. The growth is 82.3% in the experiment with NCI-H522 lung; 93.2% with A549/ATCC NSCLC; 98% with 786-0 renal; 109% in the experiment with DU-145 prostate; 109% with K-562 leukemia; 100% in the experiment on MALME-3M melanoma. The growth in the experiment on MDA-MB-231 breast is 108%; in the experiment on RXF 393 renal, 113%; in the experiment on SF-268 CNS, 100%; in the experiment with SF-295 CNS, 91.9%; with SF-539 CNS, 101%; with UACC-257 melanoma, 91.3%. For the same compound, the growth in the experiment with M14 melanoma is 95.2%.
As for `NC(CS/C(Cl)=C/Cl)C(=O)O` (stereo not given), the growth is 97.6% with NCI-H23 lung; 86.9% in the experiment with NCI-H226 lung; 73.5% with NCI-H322M lung; -3.21% (active) in the experiment on HOP-62 NSCLC; -45.9% (active) in the experiment on NCI-H460 lung; 83.3% in the experiment on HOP-92 NSCLC. Further, the growth in the experiment with NCI-H522 lung was 93.4%; in the experiment with A549/ATCC NSCLC, -52.9% (active); in the experiment with 786-0 renal it was 105%; with K-562 leukemia it was 89.2%; with MALME-3M melanoma, 89.6%; in the experiment with MDA-MB-231 breast, 88.1%. Besides, the growth is 105% in the experiment on RXF 393 renal; 99.3% in the experiment with SF-268 CNS; 9.28% (active) in the experiment with SF-295 CNS; 104% in the experiment on SF-539 CNS; 78.3% in the experiment with UACC-257 melanoma; 58.2% with M14 melanoma.
Take `c1csc(-c2[nH]nc3c2CCc2ccccc2-3)c1`: the growth in the experiment on NCI-H23 lung was 95.8%; with NCI-H226 lung, 80.9%; in the experiment on NCI-H322M lung it was 55.4%; in the experiment with HOP-62 NSCLC it was 91.1%; with NCI-H460 lung, 55%; in the experiment on NCI-H522 lung it was 101%. The growth in the experiment on A549/ATCC NSCLC is 89.1%; in the experiment on 786-0 renal it was 103%; in the experiment with COLO 205 colon it was -11.2% (active); with DU-145 prostate it was 103%; in the experiment with K-562 leukemia, 114%; with MALME-3M melanoma it was 79.3%. In addition, the growth with MDA-MB-231 breast was 37.2%; in the experiment on RXF 393 renal, 94.7%; in the experiment on SF-268 CNS it was 101%; in the experiment with SF-295 CNS, 91.7%; in the experiment with SF-539 CNS, 82.1%; in the experiment on UACC-257 melanoma, 98.6%. Moreover, the growth in the experiment with M14 melanoma was 107%.
